Experimental data reported in PubChem BioAssay (EPA / NIEHS).
Records with an inconclusive call do not appear. The source made the active and inactive calls. The calls were made as follows, unless noted: active = hit-call score of the fitted dose curve at least 0.9, where 1 is the maximum; inactive = score below 0.9.

Assays:
[1] = target: Glucocorticoid receptor (Homo sapiens) (UniProt P04150); test: ATG_GR_TRANS: Attagene TRANS-FACTORIAL HepG2 Assay for human Glucocorticoid Receptor (GR) (AID 2282978; active = hit-call score of the fitted dose curve at least 0.9, where 1 is the maximum;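 also: activators score as hits since higher reporter transcript over DMSO is fitted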); conditions: HepG2 Attagene TRANS GR reporter, mRNA transcription
Glucocorticoid receptor (Homo sapiens), sequence (P04150 whole entry, looked up, the tested form may be a part): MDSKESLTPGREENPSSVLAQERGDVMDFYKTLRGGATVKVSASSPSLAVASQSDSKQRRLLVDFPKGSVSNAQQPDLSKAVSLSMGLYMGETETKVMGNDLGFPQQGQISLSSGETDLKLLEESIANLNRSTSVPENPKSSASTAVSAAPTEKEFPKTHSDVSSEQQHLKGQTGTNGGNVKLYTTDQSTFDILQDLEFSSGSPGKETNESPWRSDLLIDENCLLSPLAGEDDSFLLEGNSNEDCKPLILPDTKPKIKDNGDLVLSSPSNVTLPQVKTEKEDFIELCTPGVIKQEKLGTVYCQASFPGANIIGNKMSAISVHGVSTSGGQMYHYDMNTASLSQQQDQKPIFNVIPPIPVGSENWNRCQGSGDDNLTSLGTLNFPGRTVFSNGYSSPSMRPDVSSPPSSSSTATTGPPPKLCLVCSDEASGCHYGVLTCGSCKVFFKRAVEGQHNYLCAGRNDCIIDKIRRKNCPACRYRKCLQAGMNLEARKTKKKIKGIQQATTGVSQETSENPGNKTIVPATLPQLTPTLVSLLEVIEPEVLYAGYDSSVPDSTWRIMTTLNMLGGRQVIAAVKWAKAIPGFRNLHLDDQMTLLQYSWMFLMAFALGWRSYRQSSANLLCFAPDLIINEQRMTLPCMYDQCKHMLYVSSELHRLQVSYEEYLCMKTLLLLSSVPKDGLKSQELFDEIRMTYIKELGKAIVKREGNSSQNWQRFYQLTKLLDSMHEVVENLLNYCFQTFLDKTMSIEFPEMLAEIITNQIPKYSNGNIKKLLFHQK
How it was run: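 HepG2 cells transiently transfected with GAL4-UAS reporter units and exogenous GR-Gal4 chimera, dosed 24 h. Reporter mRNA by RT-PCR, FAM labeling, HpaI digest and capillary electrophoresis; gain-of-signal fit versus DMSO.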

[2] = target: Bile acid receptor (Homo sapiens) (UniProt Q96RI1); test: ATG_FXR_TRANS: Attagene TRANS-FACTORIAL HepG2 Assay for Farnesoid X Receptor (FXR) (AID 2282979; active = hit-call score of the fitted dose curve at least 0.9, where 1 is the maximum;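 also: hits raise reporter mRNA above DMSO so AC50 marks FXR activation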); conditions: HepG2 Attagene TRANS FXR-GAL4 reporter transcription
Bile acid receptor (Homo sapiens), sequence (Q96RI1 whole entry, looked up, the tested form may be a part): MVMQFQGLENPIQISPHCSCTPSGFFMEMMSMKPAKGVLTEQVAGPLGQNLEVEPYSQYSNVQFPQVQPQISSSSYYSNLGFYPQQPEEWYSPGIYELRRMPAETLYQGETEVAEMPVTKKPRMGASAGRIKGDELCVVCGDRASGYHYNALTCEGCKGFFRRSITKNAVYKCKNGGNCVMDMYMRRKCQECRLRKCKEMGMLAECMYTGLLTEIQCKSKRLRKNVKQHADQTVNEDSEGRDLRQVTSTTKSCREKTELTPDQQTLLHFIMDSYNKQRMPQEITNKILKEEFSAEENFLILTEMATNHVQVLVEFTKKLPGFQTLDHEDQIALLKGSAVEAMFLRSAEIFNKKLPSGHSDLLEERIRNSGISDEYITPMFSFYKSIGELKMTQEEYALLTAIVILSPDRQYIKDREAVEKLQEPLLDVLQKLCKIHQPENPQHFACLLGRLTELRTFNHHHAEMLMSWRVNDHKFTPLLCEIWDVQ
How it was run: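 Read-out: fluorescent reporter transcripts quantified by capillary electrophoresis after RT-PCR of total RNA. Source cells were HepG2 transiently carrying chimeric NR-GAL4 plus GAL4-UAS reporter units, dosed 24 h. Activity fitted upward relative to DMSO baseline.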

[3] = target: Oxysterols receptor LXR-beta (Homo sapiens) (UniProt P55055); test: ATG_LXRb_TRANS: Attagene TRANS-FACTORIAL HepG2 Assay for human Liver X Receptor beta (LXRb) (AID 2282981; active = hit-call score of the fitted dose curve at least 0.9, where 1 is the maximum); conditions: HepG2 Attagene TRANS GAL4-LXRb reporter, mRNA
Oxysterols receptor LXR-beta (Homo sapiens), sequence (P55055 whole entry, looked up, the tested form may be a part): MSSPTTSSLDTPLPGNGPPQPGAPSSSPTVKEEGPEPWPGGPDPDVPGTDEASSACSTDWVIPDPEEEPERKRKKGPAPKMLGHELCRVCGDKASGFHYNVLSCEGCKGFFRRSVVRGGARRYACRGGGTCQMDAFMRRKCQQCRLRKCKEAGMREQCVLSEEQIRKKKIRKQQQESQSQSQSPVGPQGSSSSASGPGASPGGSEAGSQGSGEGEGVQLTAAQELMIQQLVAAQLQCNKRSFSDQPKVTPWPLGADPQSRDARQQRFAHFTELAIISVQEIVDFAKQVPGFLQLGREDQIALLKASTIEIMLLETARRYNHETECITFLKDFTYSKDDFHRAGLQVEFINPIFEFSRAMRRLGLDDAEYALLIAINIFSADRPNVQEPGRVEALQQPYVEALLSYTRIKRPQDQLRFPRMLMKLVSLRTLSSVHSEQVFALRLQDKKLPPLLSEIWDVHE
How it was run: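 Measures induction of a Gal4-driven reporter transcript in HepG2 cells expressing an exogenous LXRb-Gal4 fusion. Cells are exposed to compound for 24 h before RNA isolation and RT-PCR with capillary electrophoresis detection.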

[4] = ATG_M_32_TRANS: Attagene TRANS-FACTORIAL HepG2 Assay for M32 Transcription Factor (Internal Marker) (AID 2282984; active = hit-call score of the fitted dose curve at least 0.9, where 1 is the maximum;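 also: transcript level of a background control reporter unit measured by RT-PCR and capillary electrophoresis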); conditions: HepG2 Attagene TRANS M32 internal marker reporter
How it was run: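 After 24 h dosing of transfected HepG2 cells, total RNA was reverse-transcribed, reporter sequences PCR-amplified, 6-FAM labelled by primer extension and HpaI-digested before capillary electrophoresis. Signal increase over DMSO was fitted.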

[5] = target: Transcriptional activator Myb (Homo sapiens) (UniProt P10242); test: ATG_Myb_CIS: Attagene CIS-FACTORIAL HepG2 Assay for human Myeloblastosis (Myb) Proto-Oncogene Transcription Factor (AID 2282986); conditions: HepG2 Attagene CIS-FACTORIAL Myb reporter transcription; actives raise or lower the signal
Transcriptional activator Myb (Homo sapiens), sequence (P10242 whole entry, looked up): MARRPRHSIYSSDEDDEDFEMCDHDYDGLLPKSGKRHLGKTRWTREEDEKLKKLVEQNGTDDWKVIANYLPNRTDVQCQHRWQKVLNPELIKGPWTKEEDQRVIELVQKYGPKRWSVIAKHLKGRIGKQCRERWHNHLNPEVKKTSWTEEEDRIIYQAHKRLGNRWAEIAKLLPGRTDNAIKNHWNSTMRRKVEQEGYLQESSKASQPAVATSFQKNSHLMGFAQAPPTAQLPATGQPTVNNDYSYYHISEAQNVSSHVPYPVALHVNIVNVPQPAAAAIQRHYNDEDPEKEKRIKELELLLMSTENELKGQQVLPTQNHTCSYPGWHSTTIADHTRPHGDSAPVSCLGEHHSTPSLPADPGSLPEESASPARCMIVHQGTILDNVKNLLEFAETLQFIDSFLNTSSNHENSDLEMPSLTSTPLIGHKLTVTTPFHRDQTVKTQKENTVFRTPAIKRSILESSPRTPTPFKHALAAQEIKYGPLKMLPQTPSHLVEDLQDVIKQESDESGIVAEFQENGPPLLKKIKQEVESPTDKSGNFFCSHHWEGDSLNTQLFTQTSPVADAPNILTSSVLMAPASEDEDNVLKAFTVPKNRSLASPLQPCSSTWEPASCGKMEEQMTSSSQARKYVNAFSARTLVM
How it was run: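 Transiently transfected HepG2 cells carrying a multiplexed cis-promoter reporter set report endogenous Myb activity after 24 h compound exposure. Reporter mRNA is read by RT-PCR with capillary electrophoresis of fluorescent products, fitted bidirectionally against DMSO.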

[6] = target: Nuclear respiratory factor 1 (Homo sapiens) (UniProt Q16656); test: ATG_NRF1_CIS: Attagene CIS-FACTORIAL HepG2 Assay for human Nuclear Respiratory Factor 1 (NRF1) Orphan Gene (AID 2282987); conditions: HepG2 NRF1 cis-element reporter, Attagene multiplex; actives raise or lower the signal
How it was run: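 HepG2 cells transiently transfected with multiple cis-regulated reporter units, exposed 24 h. Reporter mRNAs measured by RT-PCR, fluorescent labelling, HpaI digestion and capillary electrophoresis; bidirectional fitting against DMSO.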

[7] = ATG_NFI_CIS: Attagene CIS-FACTORIAL HepG2 Assay for human Nuclear Factor I (NFI) (AID 2282989); conditions: HepG2 cis-regulatory reporter, NFI response element transcription; actives raise or lower the signal
How it was run: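 HepG2, transient MRTU, 24 h exposure; RNA→cDNA→PCR→FAM label→HpaI→CE fluorescence. Bidirectional fit, DMSO = baseline.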

[8] = target: Myc proto-oncogene protein (Homo sapiens) (UniProt P01106); test: ATG_Myc_CIS: Attagene CIS-FACTORIAL HepG2 Assay for human Myelocytomatosis (Myc) Proto-Oncogene Transcription Factor (AID 2282990); conditions: HepG2, Attagene cis-reporter transcription factor activity; actives raise or lower the signal
Myc proto-oncogene protein (Homo sapiens), sequence (P01106 whole entry, looked up): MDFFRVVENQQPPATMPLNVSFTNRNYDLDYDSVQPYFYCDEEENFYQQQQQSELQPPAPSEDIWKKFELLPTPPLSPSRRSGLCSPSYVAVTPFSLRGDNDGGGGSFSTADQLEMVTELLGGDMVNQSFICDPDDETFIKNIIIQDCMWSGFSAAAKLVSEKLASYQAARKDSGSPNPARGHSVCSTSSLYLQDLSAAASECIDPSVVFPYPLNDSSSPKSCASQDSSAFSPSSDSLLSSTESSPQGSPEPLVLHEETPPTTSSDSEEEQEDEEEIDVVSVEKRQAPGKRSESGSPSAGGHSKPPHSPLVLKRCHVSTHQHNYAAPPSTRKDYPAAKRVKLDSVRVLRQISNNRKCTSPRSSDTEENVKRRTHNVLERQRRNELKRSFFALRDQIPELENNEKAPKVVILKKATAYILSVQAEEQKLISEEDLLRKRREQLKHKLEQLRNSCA
How it was run: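 Multiplexed cis-reporter transcription in HepG2 cells after 24 h chemical treatment. Reporter mRNA measured by RT-PCR and capillary electrophoresis fluorescence; activity fitted bidirectionally against DMSO control.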

[9] = ATG_NRF2_ARE_CIS: Attagene CIS-FACTORIAL HepG2 Assay for human Nuclear Factor Erythroid 2 Related Factor 2 (NFR2) response to Antioxidant Response Elements (ARE) (AID 2282992); conditions: HepG2 Attagene ARE/NRF2 reporter, transcription factor activity; actives raise or lower the signal
How it was run: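 Fluorescence intensity of reporter-specific cDNA fragments, separated by capillary electrophoresis, reflects mRNA induction in transfected HepG2 cells at 24 h. Activity is fitted bidirectionally, DMSO serving as baseline.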

[10] = ATG_Oct_MLP_CIS: Attagene CIS-FACTORIAL HepG2 Assay for human Octamer-Binding Transcription Factor (Oct) (AID 2282993); conditions: HepG2 Attagene cis-factorial Oct reporter, mRNA; actives raise or lower the signal
How it was run: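 Multiplexed cis-reporter assay in human liver HepG2 cells, 24 h incubation. Reporter RNA amplified and labelled, then resolved by capillary electrophoresis; DMSO serves as negative control and baseline.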

[11] = target: Oxysterols receptor LXR-alpha (Homo sapiens) (UniProt Q13133); test: ATG_LXRa_TRANS: Attagene TRANS-FACTORIAL HepG2 Assay for human Liver X Receptor alpha (LXRa) (AID 2282980; active = hit-call score of the fitted dose curve at least 0.9, where 1 is the maximum); conditions: HepG2 Attagene TRANS reporter, LXRa transactivation
Oxysterols receptor LXR-alpha (Homo sapiens), sequence (Q13133 whole entry, looked up, the tested form may be a part): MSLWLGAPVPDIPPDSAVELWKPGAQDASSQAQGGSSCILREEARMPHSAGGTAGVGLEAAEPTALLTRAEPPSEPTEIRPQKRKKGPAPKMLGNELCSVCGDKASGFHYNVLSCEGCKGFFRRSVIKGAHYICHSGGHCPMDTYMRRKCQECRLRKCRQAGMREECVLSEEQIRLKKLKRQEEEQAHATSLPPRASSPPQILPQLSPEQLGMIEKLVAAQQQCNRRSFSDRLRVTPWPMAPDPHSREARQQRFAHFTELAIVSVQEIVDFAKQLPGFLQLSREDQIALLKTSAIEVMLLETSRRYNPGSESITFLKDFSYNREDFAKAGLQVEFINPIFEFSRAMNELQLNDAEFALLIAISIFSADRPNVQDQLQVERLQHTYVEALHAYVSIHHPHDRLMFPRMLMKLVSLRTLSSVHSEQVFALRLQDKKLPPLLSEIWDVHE
How it was run: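 Read-out: reporter transcript levels by RT-PCR plus capillary electrophoresis, fluorescence intensity. Transiently transfected HepG2, exogenous NR-GAL4 chimera, GAL4-UAS reporters; 24 h compound exposure. Activity = increase over DMSO negative control.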

[12] = ATG_M_06_TRANS: Attagene TRANS-FACTORIAL HepG2 Assay for M06 Transcription Factor (Internal Marker) (AID 2282983; active = hit-call score of the fitted dose curve at least 0.9, where 1 is the maximum); conditions: HepG2 Attagene TRANS M06 internal marker reporter
How it was run: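 Read-out: fluorescent reporter cDNA fragments resolved by capillary electrophoresis after RT-PCR and HpaI cut. Source cells were HepG2 carrying transfected multi-reporter GAL4 constructs, dosed 24 h. Increase over DMSO control analysed.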

[13] = target: Nuclear receptor subfamily 4 group A member 2 (Homo sapiens) (UniProt P43354); test: ATG_NURR1_TRANS: Attagene TRANS-FACTORIAL HepG2 Assay for human Nuclear Receptor Related Protein 1 (NURR1) (AID 2282985; active = hit-call score of the fitted dose curve at least 0.9, where 1 is the maximum); conditions: HepG2 Attagene TRANS reporter, mRNA readout
Nuclear receptor subfamily 4 group A member 2 (Homo sapiens), sequence (P43354 whole entry, looked up, the tested form may be a part): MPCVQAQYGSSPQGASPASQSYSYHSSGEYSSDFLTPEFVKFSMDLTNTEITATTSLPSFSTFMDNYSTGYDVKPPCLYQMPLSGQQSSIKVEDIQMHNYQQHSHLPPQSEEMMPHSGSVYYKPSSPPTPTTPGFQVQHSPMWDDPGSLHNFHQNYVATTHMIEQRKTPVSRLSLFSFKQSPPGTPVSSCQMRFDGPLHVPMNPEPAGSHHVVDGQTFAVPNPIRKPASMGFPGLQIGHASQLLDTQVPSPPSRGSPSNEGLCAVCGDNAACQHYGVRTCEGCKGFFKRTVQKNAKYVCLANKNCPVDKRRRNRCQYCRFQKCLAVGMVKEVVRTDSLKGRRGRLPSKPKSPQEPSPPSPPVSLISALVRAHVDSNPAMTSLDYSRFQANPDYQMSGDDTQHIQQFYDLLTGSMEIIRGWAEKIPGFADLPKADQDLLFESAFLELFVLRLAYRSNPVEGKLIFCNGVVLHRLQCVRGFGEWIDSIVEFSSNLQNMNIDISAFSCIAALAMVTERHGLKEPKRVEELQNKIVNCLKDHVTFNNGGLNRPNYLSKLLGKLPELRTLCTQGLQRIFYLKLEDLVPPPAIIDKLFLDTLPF
How it was run: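 Chimeric NR-Gal4 fusion activity measured in HepG2 after 24 h treatment. Reporter transcripts detected by RT-PCR and capillary electrophoresis fluorescence; positive-direction curve fitting against DMSO.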

[14] = ATG_NF_kB_CIS: Attagene CIS-FACTORIAL HepG2 Assay for human Nuclear Factor Kappa B (NF-kB) (AID 2282991); conditions: HepG2 Attagene cis-factorial NF-kB reporter mRNA; actives raise or lower the signal
How it was run: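 HepG2 cells transfected with cis-promoter-driven reporter units, so endogenous transcription factor activity is measured. Reporter mRNA quantified 24 h after dosing by RT-PCR and capillary electrophoresis, with bidirectional fitting against DMSO.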

[15] = target: Cellular tumor antigen p53 (Homo sapiens) (UniProt P04637); test: ATG_p53_CIS: Attagene CIS-FACTORIAL HepG2 Assay for human p53 Transcription Factor (AID 2282994); conditions: HepG2 p53 cis-element reporter, Attagene mRNA; actives raise or lower the signal
Cellular tumor antigen p53 (Homo sapiens), sequence (P04637 whole entry, looked up): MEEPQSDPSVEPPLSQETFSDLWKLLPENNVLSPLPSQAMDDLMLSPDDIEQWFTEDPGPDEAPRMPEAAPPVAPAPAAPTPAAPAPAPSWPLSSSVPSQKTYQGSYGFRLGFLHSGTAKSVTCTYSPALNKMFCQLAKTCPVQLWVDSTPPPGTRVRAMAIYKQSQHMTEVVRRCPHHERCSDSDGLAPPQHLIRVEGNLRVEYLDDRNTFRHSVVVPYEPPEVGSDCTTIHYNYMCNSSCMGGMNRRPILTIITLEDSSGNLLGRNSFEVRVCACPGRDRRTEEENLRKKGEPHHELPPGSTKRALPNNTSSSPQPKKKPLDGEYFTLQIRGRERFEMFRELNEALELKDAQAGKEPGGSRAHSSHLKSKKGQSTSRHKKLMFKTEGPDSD
How it was run: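 Transiently transfected HepG2 (multiple cis reporter transcription units); exposure 24 h; reporter RNA via RT-PCR, 6-FAM extension, 2 h HpaI digest at 37 C, CE detection; DMSO baseline.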

[16] = target: Hepatocyte nuclear factor 4-alpha (Homo sapiens) (UniProt P41235); test: ATG_HNF4a_TRANS: Attagene TRANS-FACTORIAL HepG2 Assay for human Hepatocyte Nuclear Factor 4 alpha (HNF4a) (AID 2282982; active = hit-call score of the fitted dose curve at least 0.9, where 1 is the maximum); conditions: HepG2 HNF4a transactivation reporter, mRNA readout
Hepatocyte nuclear factor 4-alpha (Homo sapiens), sequence (P41235 whole entry, looked up, the tested form may be a part): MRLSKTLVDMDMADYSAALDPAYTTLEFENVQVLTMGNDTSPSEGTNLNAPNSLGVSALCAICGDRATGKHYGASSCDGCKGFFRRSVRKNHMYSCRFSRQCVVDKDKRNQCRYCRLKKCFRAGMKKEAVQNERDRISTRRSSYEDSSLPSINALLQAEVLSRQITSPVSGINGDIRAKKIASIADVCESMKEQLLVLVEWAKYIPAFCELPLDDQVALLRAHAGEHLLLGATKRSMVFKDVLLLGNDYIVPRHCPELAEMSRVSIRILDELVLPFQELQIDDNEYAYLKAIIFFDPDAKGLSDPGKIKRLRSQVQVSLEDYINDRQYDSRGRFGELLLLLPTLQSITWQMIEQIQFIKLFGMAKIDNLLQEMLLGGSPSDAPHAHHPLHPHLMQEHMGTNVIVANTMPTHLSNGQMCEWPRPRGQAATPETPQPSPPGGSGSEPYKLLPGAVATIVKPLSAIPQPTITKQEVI
How it was run: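 In this trans-factorial format, a chimeric HNF4a-GAL4 fusion drives a GAL4-UAS reporter in transfected HepG2 liver cells. After 24 h treatment, reporter mRNA induction is measured by RT-PCR with capillary electrophoresis, relative to DMSO.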

[17] = BSK_3C_TissueFactor: BioMAP Diversity Plus: 3C Assay for Tissue Factor Biomarker Activity (AID 2282997); conditions: BioMAP 3C HUVEC, tissue factor biomarker readout; actives raise or lower the signal
How it was run: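 HUVEC, 3C system, 24 h post-dose; Tissue Factor by ELISA; bidirectional fit vs DMSO baseline.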

[18] = BSK_3C_uPAR: BioMAP Diversity Plus: 3C Assay for Urokinase-type plasminogen activator receptor (uPAR) Biomarker Activity (AID 2282998); conditions: BioMAP 3C HUVEC, uPAR biomarker ELISA; actives raise or lower the signal
How it was run: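 Dose primary human umbilical vein endothelial cells, incubate 24 h, measure cell-surface uPAR by ELISA, then fit the signal in both directions against the DMSO negative control.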

[19] = BSK_3C_VCAM1: BioMAP Diversity Plus: 3C Assay for Vascular cell adhesion molecule 1 (VCAM1) Biomarker Activity (AID 2282999); conditions: BioMAP 3C HUVEC, VCAM1 ELISA, cytokine-stimulated; actives raise or lower the signal
How it was run: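 Vascular primary endothelium (human umbilical vein) was exposed to chemicals and assayed 24 h later. VCAM-1 levels came from ELISA, with DMSO serving as baseline for bidirectional fitting.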

[20] = BSK_4H_Eotaxin3: BioMAP Diversity Plus: 4H Assay for Eotaxin 3 Biomarker Activity (AID 2283000); conditions: primary human endothelial cells (HUVEC); actives raise or lower the signal
How it was run: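 Readout is Eotaxin-3 (CCL26) level by ELISA in primary human umbilical vein endothelial cells harvested 24 h after chemical exposure; activity fitted in both directions against DMSO control.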

Measured: AC50

O=C1Nc2ccccc2C1(c1ccc(O)cc1)c1ccc(O)cc1
inactive: [1] | [3] | [4] | [5] | [6] | [7] | [8]
active: [2] 10.5 µM | [9] 178 µM | [10] 22.4 µM

O=[N+]([O-])C1(Br)COCOC1
active: [14] 51.7 µM
not listed: [8] | [15] | [16] | [17] | [18] | [19] | [20]
inactive: all other assays above

O=C1c2cccc(O)c2C(=O)c2c(O)cc(CO)cc21
active: [9] 6.09 µM
inactive: [1] | [2] | [11] | [13] | [5] | [6] | [7] | [8] | [10] | [15]

COC(F)(F)C(F)(C(F)(F)F)C(F)(F)F
inactive: [1] | [2] | [3] | [4] | [5] | [6] | [7] | [8] | [14] | [10] | [15]

CCCCNc1ccc(NCCCC)c2c1C(=O)c1ccccc1C2=O
not listed: [3] | [7] | [9]
inactive: all other assays above

C=CC(=O)OCC(Br)CBr (stereo not given)
active: [7] 163 µM | [14] 56.6 µM | [15] 165 µM | [17] 20 µM | [18] 34.2 µM | [19] 18.4 µM | [20] 20 µM
not listed: [3] | [9] | [11] | [12] | [16]
inactive: all other assays above

Nc1nc2ccccc2[nH]1
not listed: [14] | [17] | [18] | [19] | [20]
inactive: all other assays above

CC(C)c1ccc2c(c1)CC[C@H]1[C@](C)(CN)CCC[C@]21C
active: [14] 5.84 µM | [10] 5.89 µM
inactive: [1] | [2] | [11] | [3] | [16] | [13] | [7] | [8] | [9] | [15]

CC=CCO
not listed: [3] | [11] | [17] | [18] | [19] | [20]
inactive: all other assays above

O=C1CCCCCCCCCCCCCCCO1
active: [9] 65.2 µM
not listed: [14] | [16] | [17] | [18] | [19] | [20]
inactive: all other assays above

C=CCOc1c(Br)cc(Br)cc1Br
active: [13] 43.4 µM | [17] 13.7 µM | [18] 5.76 µM | [19] 24.3 µM | [20] 29.3 µM
not listed: [11] | [16]
inactive: all other assays above

C=C1[C@H]2CC[C@@H]3[C@H]2C(C)(C)CCC[C@]13C
inactive: [1] | [2] | [16] | [12] | [13] | [5] | [6] | [7] | [8] | [9] | [15]

CC1=NN(c2cc(S(=O)(=O)O)ccc2Cl)C(=O)C1N=Nc1ccccc1 (stereo not given)
not listed: [7] | [13] | [14] | [17] | [18] | [19] | [20]
inactive: all other assays above

O=C(O)CC(C(=O)O)C(CC(=O)O)C(=O)O (stereo not given)
not listed: [11] | [13] | [16] | [17] | [18] | [19] | [20]
inactive: all other assays above

CCOc1nc(F)cc2nc(S(=O)(=O)Nc3c(Cl)cccc3C(=O)OC)nn12
active: [9] 27 µM
not listed: [4] | [7] | [11] | [13]
inactive: all other assays above

CC(=O)c1ccc[nH]1
not listed: [4] | [12] | [13] | [16] | [17] | [18] | [19] | [20]
inactive: all other assays above
